Experimental data as given in the supplement of paper PMC11732987, “Enantioselective OTUD7B fragment discovery through chemoproteomics screening and high-throughput optimisation” (Communications Chemistry, 2025).

What was measured:
Experiment in all cases: log2 ratio of Biotin-Ahx-Ub-VS probe labelling (fragment/DMSO); higher = less target engagement (more negative = stronger competition), active = hit call of the paper (q ≤ 0.05, log2 ratio ≤ -1)
Settings in all cases: compound concentration: 200 uM; treatment time: 3 h
OTUD6B = target: T1, OTUD6B (UniProt Q8N6M0)
T1 sequence (whole entry): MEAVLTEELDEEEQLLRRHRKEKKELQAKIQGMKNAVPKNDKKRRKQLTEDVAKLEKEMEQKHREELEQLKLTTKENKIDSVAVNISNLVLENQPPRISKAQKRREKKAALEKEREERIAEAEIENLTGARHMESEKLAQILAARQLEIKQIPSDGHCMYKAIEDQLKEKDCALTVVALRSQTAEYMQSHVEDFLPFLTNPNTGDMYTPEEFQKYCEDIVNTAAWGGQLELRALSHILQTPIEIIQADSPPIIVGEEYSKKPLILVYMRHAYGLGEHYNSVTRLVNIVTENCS
Method in brief: (§1)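 Average log2 ratios of fragment over vehicle were obtained by unpaired t-test from global-median-normalised Spectronaut label-free quantities. Proteins with ≥2 unique peptides were included. HEK293T lysate (495 µg per sample) was treated in triplicate with fragment at 200 µM or vehicle for 3 h, then with Biotin-Ahx-Ub-VS at 0.5 µM final for 1 h, and labelled DUBs were NeutrAvidin-enriched and run by diaPASEF LC-MS/MS.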

OTUD7B = target: T2, OTUD7B (UniProt Q6GQQ9)
T2 sequence (whole entry): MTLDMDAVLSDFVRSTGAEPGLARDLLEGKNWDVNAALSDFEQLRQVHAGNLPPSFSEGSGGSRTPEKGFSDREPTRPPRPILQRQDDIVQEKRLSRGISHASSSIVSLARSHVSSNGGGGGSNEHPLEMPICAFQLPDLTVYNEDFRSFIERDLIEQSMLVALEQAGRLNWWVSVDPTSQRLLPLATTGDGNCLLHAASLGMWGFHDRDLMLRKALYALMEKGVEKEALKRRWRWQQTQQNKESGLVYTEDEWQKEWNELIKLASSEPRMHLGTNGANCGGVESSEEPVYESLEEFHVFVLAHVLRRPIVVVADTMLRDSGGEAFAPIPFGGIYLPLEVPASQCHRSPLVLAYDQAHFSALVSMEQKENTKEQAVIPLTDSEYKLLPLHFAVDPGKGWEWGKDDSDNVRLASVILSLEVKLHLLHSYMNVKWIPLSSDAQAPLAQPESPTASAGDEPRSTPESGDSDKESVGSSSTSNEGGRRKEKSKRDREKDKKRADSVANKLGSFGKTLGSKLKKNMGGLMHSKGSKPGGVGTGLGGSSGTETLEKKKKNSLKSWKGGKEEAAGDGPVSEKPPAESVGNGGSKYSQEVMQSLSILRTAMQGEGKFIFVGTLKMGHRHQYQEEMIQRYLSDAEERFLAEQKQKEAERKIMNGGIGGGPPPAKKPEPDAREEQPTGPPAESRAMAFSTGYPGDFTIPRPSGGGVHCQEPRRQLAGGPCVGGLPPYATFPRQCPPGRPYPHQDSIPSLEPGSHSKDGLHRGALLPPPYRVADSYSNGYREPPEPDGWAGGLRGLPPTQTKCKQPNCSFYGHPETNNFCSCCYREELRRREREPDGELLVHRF
Method in brief: as §1

PRPF8 = PRPF8 (UniProt Q6P2Q9)
Method in brief: as §1

PSMD7 = target: T3, PSMD7 (UniProt P51665)
T3 sequence (whole entry): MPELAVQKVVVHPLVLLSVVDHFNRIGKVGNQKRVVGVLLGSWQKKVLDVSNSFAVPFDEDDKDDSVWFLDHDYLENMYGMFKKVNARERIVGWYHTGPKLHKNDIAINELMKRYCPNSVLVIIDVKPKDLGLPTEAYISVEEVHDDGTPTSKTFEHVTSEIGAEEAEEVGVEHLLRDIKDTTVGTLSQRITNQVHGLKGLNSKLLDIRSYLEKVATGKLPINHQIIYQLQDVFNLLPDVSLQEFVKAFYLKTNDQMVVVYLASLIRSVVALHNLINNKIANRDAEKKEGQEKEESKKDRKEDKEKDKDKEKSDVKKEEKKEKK
Method in brief: as §1

UCHL1 = UCHL1 (UniProt P09936)
Method in brief: as §1

UCHL3 = target: T4, UCHL3 (UniProt P15374)
T4 sequence (whole entry): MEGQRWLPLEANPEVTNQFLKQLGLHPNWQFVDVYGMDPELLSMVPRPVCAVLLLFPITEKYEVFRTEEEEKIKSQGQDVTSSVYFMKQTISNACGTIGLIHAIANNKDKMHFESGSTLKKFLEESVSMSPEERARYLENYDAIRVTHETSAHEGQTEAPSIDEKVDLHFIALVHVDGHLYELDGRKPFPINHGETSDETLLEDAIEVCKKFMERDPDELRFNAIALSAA
Method in brief: as §1

UCHL5 = target: T5, UCHL5 (UniProt Q9Y5K5)
T5 sequence (whole entry): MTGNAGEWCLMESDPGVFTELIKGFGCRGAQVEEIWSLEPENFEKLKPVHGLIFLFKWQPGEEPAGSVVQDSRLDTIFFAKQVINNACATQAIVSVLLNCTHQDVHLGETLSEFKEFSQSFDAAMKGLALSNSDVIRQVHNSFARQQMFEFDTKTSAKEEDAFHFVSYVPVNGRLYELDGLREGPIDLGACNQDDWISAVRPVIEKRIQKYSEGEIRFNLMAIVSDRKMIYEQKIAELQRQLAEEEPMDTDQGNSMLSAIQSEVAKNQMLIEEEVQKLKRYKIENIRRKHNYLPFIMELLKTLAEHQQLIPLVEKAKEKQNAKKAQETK
Method in brief: as §1

USP10 = USP10 (UniProt Q14694)
Method in brief: as §1

USP15 = target: T6, USP15 (UniProt Q9Y4E8)
T6 sequence (whole entry): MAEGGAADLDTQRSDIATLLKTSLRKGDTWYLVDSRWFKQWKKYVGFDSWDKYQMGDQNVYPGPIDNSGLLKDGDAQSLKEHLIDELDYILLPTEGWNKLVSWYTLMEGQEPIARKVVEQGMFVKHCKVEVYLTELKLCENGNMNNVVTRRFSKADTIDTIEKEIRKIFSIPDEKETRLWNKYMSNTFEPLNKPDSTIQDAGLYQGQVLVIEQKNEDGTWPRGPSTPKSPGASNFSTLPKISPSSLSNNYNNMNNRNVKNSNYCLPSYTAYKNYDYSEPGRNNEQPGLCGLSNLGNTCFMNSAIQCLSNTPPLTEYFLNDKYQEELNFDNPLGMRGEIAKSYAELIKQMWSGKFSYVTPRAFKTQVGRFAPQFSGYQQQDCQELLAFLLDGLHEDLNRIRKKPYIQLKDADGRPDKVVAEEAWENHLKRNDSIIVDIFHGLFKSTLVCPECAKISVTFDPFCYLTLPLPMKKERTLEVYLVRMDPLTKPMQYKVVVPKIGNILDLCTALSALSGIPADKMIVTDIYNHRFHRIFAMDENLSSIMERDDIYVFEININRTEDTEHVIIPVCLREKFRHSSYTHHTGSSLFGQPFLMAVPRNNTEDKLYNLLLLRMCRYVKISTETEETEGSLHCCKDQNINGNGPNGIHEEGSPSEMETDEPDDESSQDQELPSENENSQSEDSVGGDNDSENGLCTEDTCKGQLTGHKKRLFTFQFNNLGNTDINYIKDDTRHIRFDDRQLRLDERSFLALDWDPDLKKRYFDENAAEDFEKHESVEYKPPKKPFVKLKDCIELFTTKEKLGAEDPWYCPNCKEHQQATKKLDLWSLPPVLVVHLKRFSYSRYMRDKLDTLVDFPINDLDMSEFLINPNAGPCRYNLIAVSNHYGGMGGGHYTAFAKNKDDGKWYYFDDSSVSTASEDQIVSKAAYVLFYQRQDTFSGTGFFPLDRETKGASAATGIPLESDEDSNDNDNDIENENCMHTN
Method in brief: as §1

USP16 = USP16 (UniProt Q9Y5T5)
Method in brief: as §1

Measured: log2 ratio of Biotin-Ahx-Ub-VS probe labelling

Sequence of USP10 (Q14694 whole entry): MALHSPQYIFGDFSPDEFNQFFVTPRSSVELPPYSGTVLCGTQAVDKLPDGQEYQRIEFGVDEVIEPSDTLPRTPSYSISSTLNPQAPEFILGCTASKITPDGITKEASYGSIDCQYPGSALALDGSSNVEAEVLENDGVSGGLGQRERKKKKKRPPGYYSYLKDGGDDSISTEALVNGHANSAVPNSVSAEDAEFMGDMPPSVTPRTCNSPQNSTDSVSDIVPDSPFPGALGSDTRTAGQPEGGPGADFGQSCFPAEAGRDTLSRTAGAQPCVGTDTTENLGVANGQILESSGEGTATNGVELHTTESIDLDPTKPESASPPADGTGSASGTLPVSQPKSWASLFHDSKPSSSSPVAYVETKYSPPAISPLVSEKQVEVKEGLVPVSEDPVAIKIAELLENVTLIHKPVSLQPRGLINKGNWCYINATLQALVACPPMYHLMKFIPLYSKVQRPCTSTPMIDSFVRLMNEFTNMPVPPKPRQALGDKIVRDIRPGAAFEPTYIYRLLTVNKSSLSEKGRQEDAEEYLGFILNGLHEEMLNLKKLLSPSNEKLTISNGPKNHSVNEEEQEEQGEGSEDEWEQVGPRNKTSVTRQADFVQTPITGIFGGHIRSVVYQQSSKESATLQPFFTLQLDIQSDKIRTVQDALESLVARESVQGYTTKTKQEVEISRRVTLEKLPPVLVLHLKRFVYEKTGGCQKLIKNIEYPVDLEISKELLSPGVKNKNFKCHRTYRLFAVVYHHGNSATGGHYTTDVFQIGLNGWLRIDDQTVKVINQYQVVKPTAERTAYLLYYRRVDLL
Sequence of USP16 (Q9Y5T5 whole entry, looked up): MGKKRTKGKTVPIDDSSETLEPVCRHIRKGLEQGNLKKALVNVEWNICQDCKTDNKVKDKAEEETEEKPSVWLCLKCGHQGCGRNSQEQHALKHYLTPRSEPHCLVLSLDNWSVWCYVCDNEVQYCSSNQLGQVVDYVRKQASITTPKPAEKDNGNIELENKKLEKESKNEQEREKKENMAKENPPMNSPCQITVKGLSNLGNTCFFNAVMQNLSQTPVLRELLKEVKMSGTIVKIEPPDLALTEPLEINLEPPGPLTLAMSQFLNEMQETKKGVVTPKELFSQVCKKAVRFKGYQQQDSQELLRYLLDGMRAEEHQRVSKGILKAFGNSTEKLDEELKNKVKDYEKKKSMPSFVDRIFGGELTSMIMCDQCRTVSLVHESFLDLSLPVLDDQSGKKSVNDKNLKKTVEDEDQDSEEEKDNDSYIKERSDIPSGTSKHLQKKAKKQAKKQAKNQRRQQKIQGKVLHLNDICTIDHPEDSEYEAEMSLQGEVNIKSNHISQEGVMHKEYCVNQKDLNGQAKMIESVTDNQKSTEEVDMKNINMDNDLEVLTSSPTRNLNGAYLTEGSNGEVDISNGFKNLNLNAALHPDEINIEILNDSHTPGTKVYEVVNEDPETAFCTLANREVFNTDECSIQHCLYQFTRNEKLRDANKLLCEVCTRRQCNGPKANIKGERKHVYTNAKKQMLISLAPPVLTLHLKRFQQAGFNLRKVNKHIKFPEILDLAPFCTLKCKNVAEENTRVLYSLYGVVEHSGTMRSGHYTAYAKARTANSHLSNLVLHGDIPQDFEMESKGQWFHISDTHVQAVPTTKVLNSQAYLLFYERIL
Sequence of UCHL1 (P09936 whole entry, looked up): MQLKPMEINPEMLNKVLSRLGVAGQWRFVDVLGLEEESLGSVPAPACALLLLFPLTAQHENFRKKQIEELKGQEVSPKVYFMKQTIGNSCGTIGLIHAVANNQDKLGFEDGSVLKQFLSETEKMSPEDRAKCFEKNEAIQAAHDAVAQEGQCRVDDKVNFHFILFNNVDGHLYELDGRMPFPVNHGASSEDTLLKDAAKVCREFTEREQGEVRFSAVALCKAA

Cc1ccccc1CN(C)C(=O)CCl
active: UCHL1 -1.98 | UCHL5 -1.01
inactive: OTUD6B -0.788 | OTUD7B -0.98 | PRPF8 -0.0478 | PSMD7 -0.18 | UCHL3 -0.483 | USP10 -0.154 | USP15 -0.803 | USP16 -0.62
